Laboratory results from PubChem BioAssay.
Where “and” joins values, the source holds several entries; their conditions need not be identical. Identical values can stand only once. A structure can be active in one record and inactive in another. Calls of active or inactive are those of the source.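 Rule for the calls, unless noted: active = inhibition at or above 50% relative to wild type and mutant plate controls; inactive = inhibition below 50%.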

Columns and labels:
[1] = inhibitors of mutant huntingtin aggregation, primary screen, imaging, exon1htt(103Q)mCFP cells, high-content imaging (AID 483;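 active = visual image review flags a hit and inhibition of aggregation exceeds 20%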;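 note: compound exposure lasted 3 days before fixation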;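 for nuclei count: percent of the per-plate median nuclei count of sample wells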); settings: exon1htt(103Q)mCFP cell line, aggregate imaging, at 2 µM; inhibition of aggregation: stronger effect = higher value; nuclei count: measured here: cell count, toxicity
[2] = inhibitors of E-selectin induction by TNFa, primary screen, imaging, HUVEC, immunofluorescence, MLSMR starter and 10KST1 sets (AID 487;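 active = visually confirmed hit in the image check and inhibition above 20%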;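 for inhibition: signal is fraction of cell area covered by stained E-selectin grains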;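 for nuclei count: 100% = median nuclei count of all wells on the same plate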); settings: HUVEC TNFalpha-induced E-selectin immunofluorescence imaging, at 2 µM; inhibition: stronger effect = higher value; nuclei count: measured here: cell number, toxicity
[3] = DUSP6 inhibitors restoring Erk phosphorylation by chemical complementation, primary imaging in DUSP6-transfected HeLa (AID 609;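 active = compounds giving at least 50% inhibition in the cell-based MKP-3 phosphatase rescue imaging test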;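 for inhibition: phospho-Erk level distribution per well compared with pooled transfected vehicle control wells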); settings: HeLa MKP-3 transfected, phospho-Erk imaging KS statistic, at 10 µM, cells stimulated with TPA for 15 min
[4] = molecular target: Dual specificity protein phosphatase 6 (Homo sapiens) (UniProt Q16828); experiment: as above; settings: HeLa MKP-3 transfected, phospho-Erk imaging KS statistic; at 10 µM; stronger effect = higher value; cells stimulated with TPA for 15 min
Sequence of Dual specificity protein phosphatase 6 (Homo sapiens) (Q16828 whole entry, looked up): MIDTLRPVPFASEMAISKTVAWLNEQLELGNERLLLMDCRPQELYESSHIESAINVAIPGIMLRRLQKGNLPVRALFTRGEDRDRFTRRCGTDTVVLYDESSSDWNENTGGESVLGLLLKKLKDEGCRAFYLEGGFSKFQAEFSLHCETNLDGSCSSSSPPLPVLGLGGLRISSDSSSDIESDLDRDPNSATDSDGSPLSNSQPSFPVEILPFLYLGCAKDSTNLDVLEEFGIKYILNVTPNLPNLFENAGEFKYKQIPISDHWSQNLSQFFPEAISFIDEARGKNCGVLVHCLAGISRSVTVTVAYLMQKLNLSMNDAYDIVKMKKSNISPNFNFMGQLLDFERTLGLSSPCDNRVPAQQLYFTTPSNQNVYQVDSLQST

[5] = molecular target: Voltage-gated potassium channel subunit beta-2 (Rattus norvegicus) (UniProt P62483); experiment: KvBeta enzyme negative modulators, primary screen, biochemical, NADPH fluorescence (AID 622;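 active = fluorescence slope higher than the sample average by over 3 SD, cut at about -0.22 in these data, passing the limit was not always enough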;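 note: slope of raw intensity against log time taken from 70 to 1610 s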); settings: recombinant KvBeta, 4-cyanobenzaldehyde reduction, at 10 µM, stronger effect = higher value
Sequence of Voltage-gated potassium channel subunit beta-2 (Rattus norvegicus) (P62483 whole entry, looked up): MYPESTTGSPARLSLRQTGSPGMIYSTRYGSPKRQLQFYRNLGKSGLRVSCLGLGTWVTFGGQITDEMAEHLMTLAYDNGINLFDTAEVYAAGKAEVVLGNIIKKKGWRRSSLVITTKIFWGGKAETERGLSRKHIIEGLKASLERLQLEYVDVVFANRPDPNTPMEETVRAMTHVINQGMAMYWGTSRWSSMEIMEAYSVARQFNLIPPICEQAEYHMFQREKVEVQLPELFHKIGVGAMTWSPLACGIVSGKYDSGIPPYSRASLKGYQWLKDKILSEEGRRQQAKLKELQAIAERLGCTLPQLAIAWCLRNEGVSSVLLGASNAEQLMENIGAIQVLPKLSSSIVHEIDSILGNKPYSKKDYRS

[6] = molecular target: Voltage-gated potassium channel subunit beta-2 (Rattus norvegicus) (UniProt P62483); experiment: KvBeta positive modulators, primary screen, biochemical, NADPH fluorescence (AID 623;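 active = NADPH fluorescence slope more negative than the mean of all samples by about 3 SD, 99.7% confidence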;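 note: fluorescence intensity change per second fitted from 20 to 320 s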); settings: Recombinant KvBeta, NADPH fluorescence decrease slope, 10 min; at 10 µM; stronger effect = lower value
[7] = molecular target: Alpha-2C adrenergic receptor (Homo sapiens) (UniProt P18825); experiment: modulators of alpha2C/GIRK thallium flux, primary screen, cell-based, HEK293 alpha2C/GIRK1/2 (AID 624;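 active = fluorescence slope after compound addition differing from the mean of all screened samples at 99.7% confidence, in either direction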;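 note: slope of fluorescence ratio to pre-addition baseline per second over 15 to 24 s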); settings: thallium flux BTC fluorescence, at 10 µM, actives lie on both sides
Sequence of Alpha-2C adrenergic receptor (Homo sapiens) (P18825 whole entry, looked up): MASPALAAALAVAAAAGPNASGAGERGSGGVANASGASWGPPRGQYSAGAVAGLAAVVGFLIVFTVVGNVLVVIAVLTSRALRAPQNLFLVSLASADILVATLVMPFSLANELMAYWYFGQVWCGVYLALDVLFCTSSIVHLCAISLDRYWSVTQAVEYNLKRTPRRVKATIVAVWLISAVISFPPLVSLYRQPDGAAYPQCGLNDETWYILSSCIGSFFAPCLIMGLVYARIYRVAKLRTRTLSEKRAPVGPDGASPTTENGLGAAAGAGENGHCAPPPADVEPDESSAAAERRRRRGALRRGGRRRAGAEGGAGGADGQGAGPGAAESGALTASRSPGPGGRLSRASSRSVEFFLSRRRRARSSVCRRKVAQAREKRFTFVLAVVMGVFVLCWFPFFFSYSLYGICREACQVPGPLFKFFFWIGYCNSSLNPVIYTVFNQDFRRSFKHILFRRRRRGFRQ

[8] = inhibitors of larval lipid processing in zebrafish, primary screen, whole organism, PED6 fluorescence, gall bladder and intestine (AID 686;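 active = a full or partial loss of lipid-probe fluorescence in the fish gall bladder, intestine or both, judged by eye; inactive = no fluorescence loss, or compound toxic to the fish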;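 note: larvae 5 to 7 days old with five fish per well; signal comes from phospholipase A2 cleavage of quenched PED6 carried via bile; overnight exposure to compound and PED6 before scoring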); settings: Zebrafish larvae PED6 lipid processing, fluorescence scoring; screened at 20 µM (by protocol)
[9] = inhibitors of Chlamydomonas gravitaxis, primary screen, whole organism, Chlamydomonas reinhardtii, WT vs cilia-less mutant, absorbance, 96-well (AID 463189); settings: OD600 absorbance, 2 days, at 10 µM, stronger effect = higher value;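 note: 0% = wild type cc124 cells in DMSO and 100% = ciliumless bld1 mutant cells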
[10] = inhibitors of Sendai virus-induced IRF3 signaling, primary screen, TLR/RLR signaling modifier project, cell-based, Sendai virus stimulus, luciferase, 10K MLSCN set (AID 602276;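 active = inhibition at or above 50% at 10 µM; inactive = inhibition below 50%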;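 note: firefly luciferase from ISG56 promoter only with Renilla not read in this screen; 0% = Sendai virus plus DMSO and 100% = medium plus DMSO without virus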); settings: HEK293 RL24 IRF3 luciferase reporter, at 10 µM, stronger effect = higher value
[11] = inhibitors of poly I:C-induced TLR3 signaling, primary screen, cell-based, poly I:C stimulus, luciferase, 10K MLSCN set (AID 602277;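 active = inhibition of the reporter signal at or above 50%; inactive = inhibition below 50%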); settings: HEK293-TLR3 RL24 IRF3 luciferase reporter, at 10 µM, stronger effect = higher value
[12] = molecular target: Muscarinic acetylcholine receptor M4 (Homo sapiens) (UniProt P08173); experiment: compounds altering M4/GIRK thallium flux, either direction, primary screen, M4 allosteric agonist project, cell-based, HEK293 M4/GIRK, BTC-AM (AID 625;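 active = fluorescence slope after compound addition differing from the mean of all tested samples at 99.7% confidence, mostly higher but some lower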;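 note: thallium influx through GIRK channels coupled to M4 in HEK293 cells with BTC-AM dye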); settings: at 10 µM, actives lie on both sides
Sequence of Muscarinic acetylcholine receptor M4 (Homo sapiens) (P08173 whole entry, looked up): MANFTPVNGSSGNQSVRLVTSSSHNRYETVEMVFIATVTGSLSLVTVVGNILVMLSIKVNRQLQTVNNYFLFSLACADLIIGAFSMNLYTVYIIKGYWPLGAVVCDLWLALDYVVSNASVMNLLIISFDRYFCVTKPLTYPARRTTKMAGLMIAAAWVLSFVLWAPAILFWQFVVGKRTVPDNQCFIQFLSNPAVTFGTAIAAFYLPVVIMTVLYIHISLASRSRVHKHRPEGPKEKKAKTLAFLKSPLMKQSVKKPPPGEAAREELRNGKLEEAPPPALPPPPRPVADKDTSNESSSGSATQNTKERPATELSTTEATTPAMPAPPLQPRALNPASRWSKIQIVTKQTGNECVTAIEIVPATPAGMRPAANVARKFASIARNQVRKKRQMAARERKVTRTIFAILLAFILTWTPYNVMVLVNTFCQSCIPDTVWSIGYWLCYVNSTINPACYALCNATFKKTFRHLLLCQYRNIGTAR

[13] = measured here: cell density z-score
[14] = measured here: nuclear c-Myc green intensity z-score
[15] = measured here: nuclear pErk red intensity z-score, stronger effect = higher value

Row | SMILES | inhibition of aggregation [1] | nuclei count [1] [%] | inhibition [2] | nuclei count [2] [%] | z-score [3, 13] | z-score [3, 14] | z-score [3, 15] | inhibition [4] | fluorescence slope [5] | NADPH fluorescence slope [6] | slope [7] | outcome [8] | inhibition [9] | inhibition [10] | inhibition [11] | fluorescence slope [12]
1 | CCc1cccc2c3c([nH]c12)C(CC)(CC(=O)O)OCC3 (stereo not given) | 3.6% (inactive) | 111 | -122% (inactive) | 126 | -0.0395 | 0.0959 | -0.905 | -0.493% (inactive) | -0.442 (inactive) | -6.2e-05 (inactive) | 0.00464 (inactive) | inactive | -6.89% (inactive) and 27.4% (inactive) | 10.1% (inactive) | 33.6% (inactive) | –
2 | CCN1CCN(C(=O)N[C@@H](C(=O)N[C@@H]2C(=O)N3[C@@H]2SC(C)(C)[C@@H]3C(=O)O)c2ccccc2)C(=O)C1=O | 2.8% (inactive) | 97.2 | -1.2% (inactive) | 101 | -0.734 | -0.264 | -1.18 | 5.42% (inactive) | -0.465 (inactive) | -4.7e-05 (inactive) | 0.0054 (inactive) | inactive | -8.35% (inactive) | 6.7% (inactive) | 14.4% (inactive) | –
3 | CC(C)(C)NC[C@H](O)COc1nsnc1N1CCOCC1 | -13.8% (inactive) | 102 | -120% (inactive) | 119 | -0.0639 | -0.39 | 1.55 | -10.4% (inactive) | -0.502 (inactive) | -5e-06 (inactive) | 0.00458 (inactive) | inactive | -10.5% (inactive) | 6.87% (inactive) | 46.4% (inactive) | –
4 | COc1cc2nc(N3CCN(C(=O)C4COc5ccccc5O4)CC3)nc(N)c2cc1OC (stereo not given) | -4.2% (inactive) | 100 | -103% (inactive) | 123 | 0.0825 | -0.753 | -0.892 | -0.493% (inactive) | -0.435 (inactive) | -3.3e-05 (inactive) | 0.00431 (inactive) | inactive | -6.99% (inactive) and 1.78% (inactive) | 5.11% (inactive) | 24.7% (inactive) | –
5 | C=C(CC)C(=O)c1ccc(OCC(=O)O)c(Cl)c1Cl | 19.4% (inactive) | 108 | -32.5% (inactive) | 120 | -0.0756 | -0.0149 | 0.974 | 5.42% (inactive) | -0.476 (inactive) | -8e-05 (inactive) | 0.00538 (inactive) | inactive | -3.46% (inactive) | 17.1% (inactive) | 39.1% (inactive) | –
6 | Clc1ccc(Cn2c(CN3CCCC3)nc3ccccc32)cc1 | 13.4% (inactive) | 112 | -57.5% (inactive) | 133 | 0.217 | 0.404 | 0.417 | 1.48% (inactive) | -0.551 (inactive) | -3.2e-05 (inactive) | 0.00478 (inactive) | inactive; toxic | 2.55% (inactive) and 22.9% (inactive) | 16.5% (inactive) | 28.2% (inactive) | –
7 | CC(=O)OCC(=O)[C@@]1(O)CC[C@H]2[C@@H]3CCC4=CC(=O)C=C[C@]4(C)[C@H]3[C@@H](O)C[C@@]21C | -0.6% (inactive) | 67.7 | -93.5% (inactive) | 130 | -0.00243 | 0.765 | -0.773 | 9.37% (inactive) | -0.506 (inactive) | 4.9e-06 (inactive) | 0.00476 (inactive) | inactive | 24.9% (inactive) | -13.7% (inactive) | -1.49% (inactive) | –
8 | O=C(c1ccc(F)cc1)C1CCN(CCn2c(=O)[nH]c3ccccc3c2=O)CC1 | -3.2% (inactive) | 96.4 | -46.9% (inactive) | 112 | 0.976 | 0.365 | 0.163 | 14.6% (inactive) | -0.453 (inactive) | -6.9e-05 (inactive) | 0.00505 (inactive) | inactive | 4.84% (inactive) and -9.28% (inactive) | 0.811% (inactive) | 31.8% (inactive) | –
9 | CC1CCc2cc(F)cc3c(=O)c(C(=O)O)cn1c23 (stereo not given) | 3.7% (inactive) | 100 | -103% (inactive) | 114 | -0.137 | -0.228 | 0.466 | 13.3% (inactive) | -0.526 (inactive) | -7.5e-05 (inactive) | 0.00491 (inactive) | inactive | -5.13% (inactive) | 9.82% (inactive) | 32.9% (inactive) | –
10 | CCCCNC(=O)NS(=O)(=O)c1ccc(C)cc1 | 10.9% (inactive) | 99.2 | -56.6% (inactive) | 107 | 0.542 | -0.348 | -1.78 | 9.37% (inactive) | -0.454 (inactive) | 3.1e-05 (inactive) | 0.00531 (inactive) | inactive | 7.5% (inactive) and 29.4% (inactive) | -6.27% (inactive) | 5.7% (inactive) | –
11 | COC(=O)c1ccc(N2C(=O)CC(N3CCN(C(=O)c4ccco4)CC3)C2=O)cc1 (stereo not given) | 0.2% (inactive) | 103 | -195% (inactive) | 104 | 0.106 | -0.422 | -0.968 | 8.31% (inactive) | -0.527 (inactive) | -5.8e-05 (inactive) | – | inactive | 1.38% (inactive) | 6.43% (inactive) | 18.5% (inactive) | 0.00534 (inactive)
12 | OCCOCCN1CCN(C(c2ccccc2)c2ccc(Cl)cc2)CC1 (stereo not given) | 2.8% (inactive) | 101 | -65.7% (inactive) | 139 | -1.36 | 1.18 | 1.19 | -0.828% (inactive) | -0.46 (inactive) | 2.2e-05 (inactive) | 0.00446 (inactive) | inactive | -13.4% (inactive) | 14.5% (inactive) | 34.4% (inactive) | –
13 | CCn1cc(C(=O)O)c(=O)c2cnc(N3CCNCC3)nc21 | 1.6% (inactive) | 108 | -26.1% (inactive) | 127 | 0.597 | 0.614 | 0.576 | 14.6% (inactive) | -0.512 (inactive) | -1.1e-05 (inactive) | 0.00483 (inactive) | inactive | -9.24% (inactive) | 4.06% (inactive) | 33.1% (inactive) | –
14 | O=C(O)CCC(=O)Nc1ccc(S(=O)(=O)Nc2nccs2)cc1 | -13.3% (inactive) | 93.6 | -59.2% (inactive) | 110 | -1.01 | 2.12 | 1.88 | 1.38% (inactive) | -0.504 (inactive) | -5.7e-05 (inactive) | 0.00423 (inactive) | inactive | 5.01% (inactive) | 21.6% (inactive) | 37.7% (inactive) | –
15 | CCCc1cc(=O)[nH]c(=S)[nH]1 | 6.2% (inactive) | 105 | -113% (inactive) | 126 | 0.461 | -0.47 | -0.798 | 15.3% (inactive) | -0.468 (inactive) | -6.3e-05 (inactive) | 0.00437 (inactive) | inactive | -10.4% (inactive) | 10.3% (inactive) | 30.1% (inactive) | –
16 | CC(=O)N[C@@H](CS)C(=O)O | 7.3% (inactive) | 104 | -49.2% (inactive) | 120 | 0.131 | -1.67 | 0.657 | 1.48% (inactive) | -0.543 (inactive) | -3.7e-05 (inactive) | 0.0055 (inactive) | inactive | 3.13% (inactive) and -2.25% (inactive) | 11.9% (inactive) | 21% (inactive) | –
17 | c1ccc2c(c1)CCCC2C1=NCCN1 (stereo not given) | -2.2% (inactive) | 106 | -52.5% (inactive) | 112 | -1.5 | 0.768 | 0.367 | 5.79% (inactive) | -0.464 (inactive) | -5e-05 (inactive) | 0.00529 (inactive) | inactive | 8.79% (inactive) and 22.7% (inactive) | 12.1% (inactive) | 48.1% (inactive) | –
18 | O=c1n(CCCN2CCN(c3cccc(Cl)c3)CC2)nc2ccccn12 | 32% (inactive) | 90 | -117% (inactive) | 124 | -0.214 | -1.66 | 0.38 | -5.24% (inactive) | -0.359 (inactive) | -2.9e-05 (inactive) | 0.00504 (inactive) | inactive | 7.63% (inactive) and 123% (active) | 10.6% (inactive) | 31.8% (inactive) | –
19 | CCc1nc(N)nc(N)c1-c1ccc(Cl)cc1 | -35.2% (inactive) | 76.3 | -93.1% (inactive) | 108 | -1.21 | 2.44 | -0.22 | 12.4% (inactive) | -0.503 (inactive) | 1.5e-05 (inactive) | 0.00459 (inactive) | inactive | 37.1% (inactive) | 18.7% (inactive) | -1.71% (inactive) | –
20 | Cc1cc(C)nc(NS(=O)(=O)c2ccc(N)cc2)n1 | -9.6% (inactive) | 104 | -28.5% (inactive) | 107 | -0.395 | 0.0726 | -0.14 | -3.03% (inactive) | -0.51 (inactive) | -5.4e-05 (inactive) | 0.00415 (inactive) | inactive | -15% (inactive) | 15.1% (inactive) | 26.9% (inactive) | –
21 | CCOC(=O)c1cc2c(=O)n3cccc(C)c3nc2n(CCc2ccccc2)c1=N | -9% (inactive) | 86.6 | -145% (inactive) | 116 | -0.746 | 0.0077 | 0.78 | -16.8% (inactive) | -0.42 (inactive) | -2e-05 (inactive) | – | inactive | 150% (active) | 12% (inactive) | 28.5% (inactive) | 0.00314 (inactive)
22 | CN(C)CCCN1c2ccccc2Sc2ccccc21 | 3.5% (inactive) | 100 | 3.6% (inactive) | 110 | 0.654 | 0.845 | -0.156 | 11.3% (inactive) | -0.511 (inactive) | -7e-05 (inactive) | 0.00267 (inactive) | inactive | 8.93% (inactive) and 48% (inactive) | 6.01% (inactive) | 34.6% (inactive) | –
